# Measurements: PubChem BioAssay (Tox21)
# Where “and” joins values, the source holds several entries; their conditions need not be identical. Equal entries are not always repeated. Results filed as inconclusive are left out. Where a call stands in place of a potency, no number is given. A structure can be active in one record and inactive in another. Calls of active or inactive are those of the source. Unless noted, the call rests on the fitted dose curve; in most records, active means well fitted cell-killing curve with a large enough effect in the repeat runs; inconclusive means weak or mixed curves, or effect the other way; inactive means flat fitted curve, though single readings scatter.
# Biological target: Estrogen receptor beta (Homo sapiens) (UniProt Q92731)
# Assay: qHTS assay to identify small molecule agonists of the estrogen receptor beta (ER-beta) signaling pathway (AID 1259377; active means well fitted activation curve with a large enough effect in the signal ratio in the repeat runs, not every such curve was filed as active; the % refers to the signal ratio)
# Details: ER-beta-UAS-bla HEK293T, beta-lactamase FRET ratio, 16 h; series mostly up to 92.4 µM; activation: at the top concentration
# Procedure, shortened: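 Measured by fluorescence intensity from a B/G FRET beta-lactamase substrate (2 h, room temperature) in ER-beta-UAS-bla HEK293T cells treated with DMSO-dissolved compounds for 16 hr at 37C and 5% CO2.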
# Chain of Estrogen receptor beta (Homo sapiens) (Q92731 whole entry, looked up): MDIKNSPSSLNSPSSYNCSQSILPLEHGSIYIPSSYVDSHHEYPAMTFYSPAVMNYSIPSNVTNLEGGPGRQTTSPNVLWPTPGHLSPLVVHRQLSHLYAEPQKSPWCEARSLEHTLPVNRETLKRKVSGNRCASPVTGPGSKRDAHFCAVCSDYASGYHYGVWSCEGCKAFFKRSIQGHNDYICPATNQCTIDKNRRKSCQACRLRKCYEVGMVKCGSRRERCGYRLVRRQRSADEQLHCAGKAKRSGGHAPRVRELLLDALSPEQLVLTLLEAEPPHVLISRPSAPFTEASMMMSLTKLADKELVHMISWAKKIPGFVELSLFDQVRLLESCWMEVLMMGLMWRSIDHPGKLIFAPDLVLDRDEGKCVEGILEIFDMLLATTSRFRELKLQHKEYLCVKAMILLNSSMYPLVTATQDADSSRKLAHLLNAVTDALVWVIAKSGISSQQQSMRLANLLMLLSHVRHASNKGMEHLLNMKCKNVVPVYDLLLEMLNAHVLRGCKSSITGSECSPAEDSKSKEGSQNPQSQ
Structure (SMILES),activation,Potency
Oc1cc(Cl)ccc1Oc1ccc(Cl)cc1Cl,-1.53% [at 42.5 µM] (inactive),–
CCC(C)(c1ccc(O)cc1)c1ccc(O)cc1,-0.14% (inactive),–
O=C(NC(=O)c1c(F)cccc1F)Nc1ccc(Cl)cc1,–,inactive
C#CCOS(=O)OC1CCCCC1Oc1ccc(C(C)(C)C)cc1 (stereo not given),–,inactive
CC(C)Oc1cc(-n2nc(C(C)(C)C)oc2=O)c(Cl)cc1Cl,–,inactive
O=C(Nc1ccc(Br)cc1)c1cc(Br)cc(Br)c1O,-8.28% (inactive),–
NNC(N)=S,-1.62% (inactive),–
Nc1cccnc1,–,inactive
CN(C)c1ccc(C(=O)c2ccc(N(C)C)cc2)cc1,–,inactive
O=[N+]([O-])c1ccc(O)c([N+](=O)[O-])c1,-5.03% (inactive),–
Oc1cc(Cl)c(Cl)cc1Cl,–,inactive
CCOC(=S)S,-0.874% (inactive),–
COP(=S)(OC)Oc1ccc([N+](=O)[O-])cc1,-7.73% (inactive),–
O=S(=O)(Oc1ccc(Cl)cc1)c1ccc(Cl)cc1,–,inactive
N#CC(Br)Br,-0.314% (inactive),–
CCOP(=S)(OCC)O/N=C(\C#N)c1ccccc1,–,inactive
Nn1cnnc1,–,inactive
NC(=S)Nc1ccccc1,6.67% (inactive),–
Nc1ccncc1,3.21% [at 42.5 µM] (inactive),–
CC(O)CCO (stereo not given),-0.321% (inactive),–
CCOc1cc(Oc2ccc(C(F)(F)F)cc2Cl)ccc1[N+](=O)[O-],–,inactive
CCOC(=O)C(C)OC(=O)c1cc(Oc2ccc(C(F)(F)F)cc2Cl)ccc1[N+](=O)[O-] (stereo not given),–,inactive
O=C1C=CC(=O)C=C1,–,inactive
C=CCc1ccc(OC)cc1,10.8% (inactive),–

# Biological target: Estrogen receptor beta (Homo sapiens) (UniProt Q92731)
# Assay: qHTS assay to identify small molecule antagonists of the estrogen receptor beta (ER-beta) signaling pathway (AID 1259378; active means well fitted inhibition curve with a large enough effect in the signal ratio in the repeat runs, not every such curve was filed as active; the % refers to the signal ratio; further: potency means the concentration at half of the fitted maximal effect)
# Details: ER-beta-UAS-bla HEK293T, beta-lactamase FRET ratio, 16 h; series mostly up to 92.4 µM; activity, negative = inhibition: at the top concentration
# Procedure, shortened: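 ER-beta-UAS-bla HEK293T cells in 2% charcoal-stripped FBS medium treated with compound plus 1nM final 17-beta-estradiol for 16 hr at 37C. Beta-lactamase reporter read by FRET substrate fluorescence after 2 hours at room temperature.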
Structure (SMILES),Potency,"activity, negative = inhibition"
CCC(C)(c1ccc(O)cc1)c1ccc(O)cc1,243 nM (active),–
O=C(NC(=O)c1c(F)cccc1F)Nc1ccc(Cl)cc1,–,12.8% (inactive)
C#CCOS(=O)OC1CCCCC1Oc1ccc(C(C)(C)C)cc1 (stereo not given),5.45 µM (active) and 4.86 µM (active),–
NNC(N)=S,11.3 µM (active) and 30.6 µM (active),–
Nc1cccnc1,inactive,–
CN(C)c1ccc(C(=O)c2ccc(N(C)C)cc2)cc1,–,-4.04% (inactive)
O=[N+]([O-])c1ccc(O)c([N+](=O)[O-])c1,–,-17.9% (inactive)
Oc1cc(Cl)c(Cl)cc1Cl,inactive,–
COP(=S)(OC)Oc1ccc([N+](=O)[O-])cc1,inactive,–
O=S(=O)(Oc1ccc(Cl)cc1)c1ccc(Cl)cc1,inactive,–
N#CC(Br)Br,inactive,–
CCOP(=S)(OCC)O/N=C(\C#N)c1ccccc1,inactive,–
CCC(C)(C)c1ccc(O)cc1,inactive,–
Nn1cnnc1,inactive,–
NC(=S)Nc1ccccc1,inactive,–
Nc1ccncc1,inactive,–
CC(O)CCO (stereo not given),inactive,–
CCOc1cc(Oc2ccc(C(F)(F)F)cc2Cl)ccc1[N+](=O)[O-],inactive,–
O=C1C=CC(=O)C=C1,inactive,–
CCOCN(C(=O)CCl)c1c(C)cccc1CC,21700 nM (active),–
C=CCc1ccc(OC)cc1,inactive,–

# Tested on: not listed separately
# Assay: qHTS assay to identify small molecule agonists of the androgen receptor (AR) signaling pathway in the presence of an antagonist - cell viability counter screen (AID 1259379); further: nearly all actives have a fitted effect of over 25% in size; further: potency means the concentration at half of the fitted maximal effect;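 on activity change, negative = cytotoxicity: MDA-kb2 human breast cancer cells carrying an MMTV luciferase reporter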
# Details: MDA-kb2 viability, CellTiter-Fluor, 16 h; series mostly up to 92.4 µM; activity change, negative = cytotoxicity: at the top concentration
# Procedure, shortened: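 Cells: MDA-kb2 (MMTV-luc, AR and GR elements), 3,000/well, 5 hr settle. Added: nilutamide 3.0uM final, then compounds (15 conc.). Incubation: 16 hr, 37C, no CO2. Read-out: CellTiter-Fluor, 1 hr, fluorescence.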
Structure (SMILES),Potency,"activity change, negative = cytotoxicity"
CCCCC(CC)COC(=O)c1ccc(C(=O)OCC(CC)CCCC)c(C(=O)OCC(CC)CCCC)c1 (stereo not given),inactive,–
C[C@]12CCC(=O)C(O)=C1CC[C@@H]1[C@@H]2CC[C@]2(C)C(=O)CC[C@@H]12,inactive,–
Oc1cc(Cl)ccc1Oc1ccc(Cl)cc1Cl,27.9 µM (active),–
CCC(C)(c1ccc(O)cc1)c1ccc(O)cc1,inactive,–
O=C(NC(=O)c1c(F)cccc1F)Nc1ccc(Cl)cc1,inactive,–
c1cc(OCC2CO2)ccc1Cc1ccc(OCC2CO2)cc1 (stereo not given),inactive,–
C#CCOS(=O)OC1CCCCC1Oc1ccc(C(C)(C)C)cc1 (stereo not given),5.45 µM (active),–
CCN(CC)C(=O)SCc1ccc(Cl)cc1,inactive,–
CC(C)Oc1cc(-n2nc(C(C)(C)C)oc2=O)c(Cl)cc1Cl,inactive,–
O=C(Nc1ccc(Br)cc1)c1cc(Br)cc(Br)c1O,21.6 µM (active) and 19.3 µM (active) and 29.8 µM (active),–
CNC(=O)Oc1cccc2c1OC(C)(C)O2,inactive,–
CC(C)=CC1C(C(=O)OCc2coc(Cc3ccccc3)c2)C1(C)C (stereo not given),inactive,–
NNC(N)=S,inactive,–
Nc1cccnc1,inactive,–
N#Cc1cc(Br)c(O)c(Br)c1,–,-3.03% (inactive)
O=[N+]([O-])c1ccc(O)c([N+](=O)[O-])c1,48.8 µM (active) and 48.6 µM (active),–
CCN(CC)C(=O)/C(Cl)=C(\C)OP(=O)(OC)OC,inactive,–
Oc1cc(Cl)c(Cl)cc1Cl,–,0.683% (inactive)

Structure (SMILES),Potency,"activity change, negative = cytotoxicity"
CCOC(=S)S,inactive,–
O=S(=O)(Oc1ccc(Cl)cc1)c1ccc(Cl)cc1,inactive,–
N#CC(Br)Br,–,0.496% (inactive)
CCOP(=S)(OCC)O/N=C(\C#N)c1ccccc1,inactive,–
CCC(C)(C)c1ccc(O)cc1,inactive,–
Nn1cnnc1,inactive,–
NC(=S)Nc1ccccc1,24.7 µM (active) and inactive,–
Nc1ccncc1,inactive,–
CC(O)CCO (stereo not given),inactive,–
Oc1c(Cl)c(Cl)c(Cl)c(Cl)c1Cl,–,2.33% [at 42.5 µM] (inactive)
CCOc1cc(Oc2ccc(C(F)(F)F)cc2Cl)ccc1[N+](=O)[O-],inactive,–
CCOc1cc(C=O)ccc1O,inactive,–
CC(C)c1ccc(CO)cc1,inactive,–
CCOC(=O)C(C)OC(=O)c1cc(Oc2ccc(C(F)(F)F)cc2Cl)ccc1[N+](=O)[O-] (stereo not given),inactive,–
Clc1nc(Cl)nc(Cl)n1,inactive,–
O=C1C=CC(=O)C=C1,inactive,–
C=CCc1ccc(OC)cc1,inactive,–
